The results in this text go back to ChEMBL document CHEMBL1961873, “Compounds: GSK PKIS; Assays: Nanosyn kinase panel” (2012).

The target in experiment [1] is Tyrosine-protein kinase Fyn (Homo sapiens) (UniProt P06241). The note with it: at 1 µM.
Experiment [2] deals with Tyrosine-protein kinase HCK (Homo sapiens) (UniProt P08631). The note with it: at 0.1 µM.
The target is the same in experiment [3]. To be noted: at 1 µM.
Experiment [4] addresses Insulin-like growth factor 1 receptor (Homo sapiens) (UniProt P08069). The note with it: at 0.1 µM.
The target is the same in experiment [5]. To be noted: at 1 µM.
In experiment [6] the target is Insulin receptor (Homo sapiens) (UniProt P06213). To be noted: at 0.1 µM.
Experiment [7] shares this target. To be noted: at 1 µM.
In experiment [8] the target is Insulin receptor-related protein (Homo sapiens) (UniProt P14616). The note with it: at 0.1 µM.
The target is the same in experiment [9]. The note with it: at 1 µM.
Experiment [10] deals with T1, Tyrosine-protein kinase ITK/TSK (Homo sapiens) (UniProt Q08881).
T1 sequence (whole entry): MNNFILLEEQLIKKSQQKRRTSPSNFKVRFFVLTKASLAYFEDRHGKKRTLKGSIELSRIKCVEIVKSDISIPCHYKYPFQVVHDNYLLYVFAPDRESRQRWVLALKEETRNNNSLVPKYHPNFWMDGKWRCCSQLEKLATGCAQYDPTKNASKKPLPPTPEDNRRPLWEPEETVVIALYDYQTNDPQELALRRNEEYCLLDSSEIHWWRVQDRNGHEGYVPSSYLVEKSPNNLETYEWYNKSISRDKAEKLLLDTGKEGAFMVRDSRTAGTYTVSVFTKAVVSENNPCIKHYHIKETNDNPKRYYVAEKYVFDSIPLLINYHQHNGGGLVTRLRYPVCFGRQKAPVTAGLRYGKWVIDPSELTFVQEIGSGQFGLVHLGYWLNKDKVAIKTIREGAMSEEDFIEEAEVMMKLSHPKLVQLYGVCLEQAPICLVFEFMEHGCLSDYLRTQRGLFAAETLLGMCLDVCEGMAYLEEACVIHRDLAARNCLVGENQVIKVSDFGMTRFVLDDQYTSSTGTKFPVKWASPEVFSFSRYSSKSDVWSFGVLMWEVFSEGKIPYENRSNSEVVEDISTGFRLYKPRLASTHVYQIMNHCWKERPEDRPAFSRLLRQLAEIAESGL
The note with it: at 0.1 µM.

For experiment [11], the target named is T1, Tyrosine-protein kinase ITK/TSK (Homo sapiens). The note with it: at 1 µM.
The target of experiment [12] is Tyrosine-protein kinase JAK1 (Homo sapiens) (UniProt P23458). To be noted: at 0.1 µM.
Experiment [13] shares this target. The note with it: at 1 µM.
Experiment [14] deals with Tyrosine-protein kinase JAK2 (Homo sapiens) (UniProt O60674). To be noted: at 0.1 µM.
Experiment [15] has the same target. The note with it: at 1 µM.
Experiment [16] has as its target T2, Tyrosine-protein kinase JAK3 (Homo sapiens) (UniProt P52333).
T2 sequence (whole entry): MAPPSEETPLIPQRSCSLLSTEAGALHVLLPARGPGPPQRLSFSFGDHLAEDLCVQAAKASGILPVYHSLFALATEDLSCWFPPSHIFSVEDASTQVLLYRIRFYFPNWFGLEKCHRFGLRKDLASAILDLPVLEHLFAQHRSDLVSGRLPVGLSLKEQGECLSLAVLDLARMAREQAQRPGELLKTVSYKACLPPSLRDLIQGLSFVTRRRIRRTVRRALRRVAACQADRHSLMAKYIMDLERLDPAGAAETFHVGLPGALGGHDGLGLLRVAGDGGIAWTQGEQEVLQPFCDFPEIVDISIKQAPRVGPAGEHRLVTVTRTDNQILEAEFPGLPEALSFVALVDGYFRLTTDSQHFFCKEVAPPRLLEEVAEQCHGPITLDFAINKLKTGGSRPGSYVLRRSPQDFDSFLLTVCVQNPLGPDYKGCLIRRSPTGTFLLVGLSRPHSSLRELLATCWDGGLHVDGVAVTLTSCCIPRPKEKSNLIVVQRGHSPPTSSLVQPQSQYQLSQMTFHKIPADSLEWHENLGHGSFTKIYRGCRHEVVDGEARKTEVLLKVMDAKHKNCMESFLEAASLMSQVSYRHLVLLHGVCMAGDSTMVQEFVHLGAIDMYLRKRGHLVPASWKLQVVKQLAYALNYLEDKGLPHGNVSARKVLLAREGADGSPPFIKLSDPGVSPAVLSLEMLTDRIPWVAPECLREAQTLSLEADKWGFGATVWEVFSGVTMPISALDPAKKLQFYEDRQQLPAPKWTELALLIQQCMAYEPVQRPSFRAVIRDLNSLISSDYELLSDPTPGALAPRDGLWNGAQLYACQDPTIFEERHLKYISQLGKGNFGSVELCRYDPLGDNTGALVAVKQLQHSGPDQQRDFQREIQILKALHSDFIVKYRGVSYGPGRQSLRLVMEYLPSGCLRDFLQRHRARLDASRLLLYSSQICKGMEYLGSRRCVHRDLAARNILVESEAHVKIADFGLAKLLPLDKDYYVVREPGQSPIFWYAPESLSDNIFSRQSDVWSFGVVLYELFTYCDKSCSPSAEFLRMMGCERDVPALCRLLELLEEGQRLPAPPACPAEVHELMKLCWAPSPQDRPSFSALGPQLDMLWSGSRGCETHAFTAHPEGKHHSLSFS
The note with it: at 0.1 µM.

For experiment [17], the target named is T2, Tyrosine-protein kinase JAK3 (Homo sapiens). To be noted: at 1 µM.
The target of experiment [18] is Vascular endothelial growth factor receptor 2 (Homo sapiens) (UniProt P35968). To be noted: at 0.1 µM.
Experiment [19] shares this target. To be noted: at 1 µM.
For experiment [20], the target named is Mast/stem cell growth factor receptor Kit (Homo sapiens) (UniProt P10721). To be noted: at 0.1 µM.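 Further: values are mean inhibition of KIT, from the GSK PKIS dataset.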
Sequence of Mast/stem cell growth factor receptor Kit (Homo sapiens) (P10721 whole entry): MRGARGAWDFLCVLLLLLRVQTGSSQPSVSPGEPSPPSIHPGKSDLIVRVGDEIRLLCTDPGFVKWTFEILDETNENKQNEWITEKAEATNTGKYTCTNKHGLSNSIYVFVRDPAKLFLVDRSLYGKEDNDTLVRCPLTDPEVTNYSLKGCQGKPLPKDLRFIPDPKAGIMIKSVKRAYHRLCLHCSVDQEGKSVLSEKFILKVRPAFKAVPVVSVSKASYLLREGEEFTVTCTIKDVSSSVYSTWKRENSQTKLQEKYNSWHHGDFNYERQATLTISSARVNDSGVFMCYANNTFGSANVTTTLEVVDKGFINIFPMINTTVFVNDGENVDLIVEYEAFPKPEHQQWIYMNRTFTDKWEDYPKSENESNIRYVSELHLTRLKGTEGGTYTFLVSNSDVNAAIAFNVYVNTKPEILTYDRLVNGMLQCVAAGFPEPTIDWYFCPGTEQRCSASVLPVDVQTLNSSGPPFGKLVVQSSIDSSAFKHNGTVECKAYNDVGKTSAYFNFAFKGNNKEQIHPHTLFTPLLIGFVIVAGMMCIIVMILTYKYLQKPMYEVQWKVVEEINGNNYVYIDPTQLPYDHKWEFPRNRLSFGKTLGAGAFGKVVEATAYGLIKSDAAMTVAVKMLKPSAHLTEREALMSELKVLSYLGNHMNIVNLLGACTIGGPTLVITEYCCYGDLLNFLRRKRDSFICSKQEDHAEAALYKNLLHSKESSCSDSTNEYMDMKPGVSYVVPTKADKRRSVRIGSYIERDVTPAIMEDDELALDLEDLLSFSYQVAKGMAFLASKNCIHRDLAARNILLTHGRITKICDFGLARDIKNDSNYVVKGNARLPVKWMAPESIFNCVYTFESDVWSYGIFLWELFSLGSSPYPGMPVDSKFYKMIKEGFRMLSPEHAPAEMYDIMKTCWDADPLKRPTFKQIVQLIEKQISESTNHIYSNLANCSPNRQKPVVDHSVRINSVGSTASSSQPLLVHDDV

Sequence of Tyrosine-protein kinase JAK2 (Homo sapiens) (O60674 whole entry): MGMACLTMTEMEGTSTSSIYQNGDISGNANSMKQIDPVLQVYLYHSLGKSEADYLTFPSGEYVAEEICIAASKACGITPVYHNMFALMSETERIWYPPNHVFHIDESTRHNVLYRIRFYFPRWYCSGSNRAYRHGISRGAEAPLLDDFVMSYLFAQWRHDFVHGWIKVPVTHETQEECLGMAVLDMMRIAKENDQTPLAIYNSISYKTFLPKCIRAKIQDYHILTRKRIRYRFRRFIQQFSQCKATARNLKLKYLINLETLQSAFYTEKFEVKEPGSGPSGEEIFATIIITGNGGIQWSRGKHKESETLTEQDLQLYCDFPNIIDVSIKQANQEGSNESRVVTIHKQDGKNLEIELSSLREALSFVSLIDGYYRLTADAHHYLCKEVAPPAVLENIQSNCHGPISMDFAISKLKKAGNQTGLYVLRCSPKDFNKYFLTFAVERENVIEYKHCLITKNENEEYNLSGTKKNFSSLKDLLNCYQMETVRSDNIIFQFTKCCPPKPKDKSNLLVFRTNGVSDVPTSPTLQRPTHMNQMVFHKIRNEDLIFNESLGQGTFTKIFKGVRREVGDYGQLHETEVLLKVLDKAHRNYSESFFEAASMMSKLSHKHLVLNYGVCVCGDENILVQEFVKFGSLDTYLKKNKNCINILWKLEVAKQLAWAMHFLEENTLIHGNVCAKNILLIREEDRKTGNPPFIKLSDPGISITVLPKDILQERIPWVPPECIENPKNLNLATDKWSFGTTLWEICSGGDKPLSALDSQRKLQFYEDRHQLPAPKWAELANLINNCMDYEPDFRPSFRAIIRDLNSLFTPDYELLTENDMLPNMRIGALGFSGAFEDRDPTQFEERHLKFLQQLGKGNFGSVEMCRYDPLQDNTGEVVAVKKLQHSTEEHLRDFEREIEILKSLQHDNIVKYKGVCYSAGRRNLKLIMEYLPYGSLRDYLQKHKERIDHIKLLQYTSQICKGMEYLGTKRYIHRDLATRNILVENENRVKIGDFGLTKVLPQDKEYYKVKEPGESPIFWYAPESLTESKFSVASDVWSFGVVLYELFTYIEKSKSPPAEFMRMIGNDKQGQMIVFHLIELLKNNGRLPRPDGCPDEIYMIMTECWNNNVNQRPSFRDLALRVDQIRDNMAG
Sequence of Vascular endothelial growth factor receptor 2 (Homo sapiens) (P35968 whole entry): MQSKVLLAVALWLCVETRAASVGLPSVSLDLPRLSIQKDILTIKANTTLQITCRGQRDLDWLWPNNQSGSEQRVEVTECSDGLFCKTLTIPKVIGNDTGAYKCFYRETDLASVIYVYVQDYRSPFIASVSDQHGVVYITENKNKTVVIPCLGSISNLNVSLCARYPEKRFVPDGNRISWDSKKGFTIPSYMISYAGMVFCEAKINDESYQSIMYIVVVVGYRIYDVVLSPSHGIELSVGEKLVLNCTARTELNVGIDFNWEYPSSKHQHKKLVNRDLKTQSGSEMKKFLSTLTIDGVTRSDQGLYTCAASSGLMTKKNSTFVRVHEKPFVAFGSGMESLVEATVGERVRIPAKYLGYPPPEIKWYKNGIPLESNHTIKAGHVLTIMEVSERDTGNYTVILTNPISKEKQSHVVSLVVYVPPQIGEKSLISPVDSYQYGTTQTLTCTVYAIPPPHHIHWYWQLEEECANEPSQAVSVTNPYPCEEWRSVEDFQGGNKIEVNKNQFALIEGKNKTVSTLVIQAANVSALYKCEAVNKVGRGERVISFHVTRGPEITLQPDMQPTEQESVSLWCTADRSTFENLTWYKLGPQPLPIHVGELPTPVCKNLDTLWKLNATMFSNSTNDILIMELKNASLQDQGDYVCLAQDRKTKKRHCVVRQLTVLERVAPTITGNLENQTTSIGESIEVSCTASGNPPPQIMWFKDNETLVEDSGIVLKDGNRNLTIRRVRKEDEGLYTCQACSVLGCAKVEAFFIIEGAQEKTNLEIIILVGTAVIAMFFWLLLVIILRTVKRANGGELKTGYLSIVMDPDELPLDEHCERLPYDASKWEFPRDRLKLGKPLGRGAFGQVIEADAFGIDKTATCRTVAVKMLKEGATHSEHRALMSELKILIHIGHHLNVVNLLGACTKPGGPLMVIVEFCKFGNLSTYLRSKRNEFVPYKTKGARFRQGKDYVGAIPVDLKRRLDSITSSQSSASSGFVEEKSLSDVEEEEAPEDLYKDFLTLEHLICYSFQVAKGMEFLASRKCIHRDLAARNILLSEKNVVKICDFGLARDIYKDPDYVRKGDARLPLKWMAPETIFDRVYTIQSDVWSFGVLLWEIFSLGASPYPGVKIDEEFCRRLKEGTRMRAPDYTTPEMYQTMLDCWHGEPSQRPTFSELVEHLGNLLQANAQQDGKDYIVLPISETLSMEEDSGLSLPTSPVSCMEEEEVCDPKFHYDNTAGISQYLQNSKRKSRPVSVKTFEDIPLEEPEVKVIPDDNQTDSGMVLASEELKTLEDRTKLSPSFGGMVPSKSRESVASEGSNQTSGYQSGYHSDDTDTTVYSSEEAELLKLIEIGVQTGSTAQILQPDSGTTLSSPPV
Sequence of Insulin-like growth factor 1 receptor (Homo sapiens) (P08069 31-736 limits assumed): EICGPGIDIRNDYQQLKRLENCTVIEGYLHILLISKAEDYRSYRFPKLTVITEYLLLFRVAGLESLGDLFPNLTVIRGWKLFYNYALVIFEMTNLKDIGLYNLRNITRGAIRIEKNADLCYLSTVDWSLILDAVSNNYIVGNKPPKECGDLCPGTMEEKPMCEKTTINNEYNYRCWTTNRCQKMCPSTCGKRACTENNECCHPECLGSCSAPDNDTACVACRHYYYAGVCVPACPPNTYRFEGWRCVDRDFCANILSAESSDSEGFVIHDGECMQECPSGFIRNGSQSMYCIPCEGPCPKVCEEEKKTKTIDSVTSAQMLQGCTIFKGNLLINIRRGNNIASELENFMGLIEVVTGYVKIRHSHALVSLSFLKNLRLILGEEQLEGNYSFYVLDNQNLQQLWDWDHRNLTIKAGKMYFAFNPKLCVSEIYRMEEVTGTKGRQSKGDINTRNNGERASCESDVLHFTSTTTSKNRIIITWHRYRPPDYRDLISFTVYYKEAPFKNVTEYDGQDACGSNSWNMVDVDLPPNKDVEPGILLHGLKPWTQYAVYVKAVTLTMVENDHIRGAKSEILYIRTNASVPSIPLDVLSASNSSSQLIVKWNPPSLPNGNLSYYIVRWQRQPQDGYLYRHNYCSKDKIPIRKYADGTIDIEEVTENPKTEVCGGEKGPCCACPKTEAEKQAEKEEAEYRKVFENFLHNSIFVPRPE
Sequence of Insulin-like growth factor 1 receptor (Homo sapiens) (P08069 741-1367 limits assumed): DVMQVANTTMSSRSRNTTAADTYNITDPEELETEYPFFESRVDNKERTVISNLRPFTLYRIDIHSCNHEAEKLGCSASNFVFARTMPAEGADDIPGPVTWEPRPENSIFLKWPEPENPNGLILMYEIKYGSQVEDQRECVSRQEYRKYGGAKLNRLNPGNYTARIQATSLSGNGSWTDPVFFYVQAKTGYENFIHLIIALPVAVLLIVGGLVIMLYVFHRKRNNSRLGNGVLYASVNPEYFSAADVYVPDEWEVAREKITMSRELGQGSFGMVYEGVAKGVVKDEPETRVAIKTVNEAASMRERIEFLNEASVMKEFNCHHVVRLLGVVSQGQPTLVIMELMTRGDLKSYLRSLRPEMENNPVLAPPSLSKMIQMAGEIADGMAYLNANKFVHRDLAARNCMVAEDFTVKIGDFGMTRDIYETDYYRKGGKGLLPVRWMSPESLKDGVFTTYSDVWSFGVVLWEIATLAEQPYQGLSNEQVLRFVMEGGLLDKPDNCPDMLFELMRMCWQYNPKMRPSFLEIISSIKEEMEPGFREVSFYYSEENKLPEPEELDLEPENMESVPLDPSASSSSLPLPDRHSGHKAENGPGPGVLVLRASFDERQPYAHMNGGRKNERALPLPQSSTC

For orientation: inhibition means the change of the read-out against control, counted positive when it falls. As to `COc1cccc(-n2ncc3c(N/N=C/c4ccc(S(C)(=O)=O)cc4)ncnc32)c1`, the inhibition is 69.8% in experiment [1]; 17% in [2]; 55.7% in experiment [3]; -6.32% in experiment [4]; -5.27% in [5]; 2.59% in experiment [6]. In addition, the inhibition is 1.06% in [7]; 0.2% in experiment [8]; 0.63% in experiment [9]; -2.33% in experiment [10]; 0.29% in [11]; 1.39% in [12]. For the same molecule, the inhibition was 6.92% in [13]; 1.22% in [14]; 11.5% in experiment [15]; -4.07% in experiment [16]; 5.53% in experiment [17]; 31.4% in experiment [18]. Moreover, the inhibition is 66.4% in experiment [19] and 16% in [20].

For `COC(=O)c1cncc(/C=C/c2c(C)cc(O)cc2C)c1`, the inhibition in experiment [1] stood at 20%; in [2] it was 8.77%; in experiment [3], 37.5%; in [4] it was 2.87%; in [5] it was 2.99%; in experiment [6], 3.1%. In addition, the inhibition was 0.15% in [7]; 5.13% in [8]; 2.83% in [9]; 0.96% in [10]; 1.55% in experiment [11]; 2.46% in [12]. Also, the inhibition in experiment [13] is 4.21%; in [14], 0.81%; in [15], 2.05%; in experiment [16], -1.76%; in [17], 0.99%; in [18], 2.37%. Also, the values for the inhibition in experiment [19] and in [20] were 4.91% and 32.9%, respectively.

Turning to `CC(C)c1ccc2c(c1)NC(=O)/C2=N/Nc1ccc(S(N)(=O)=O)cc1`, the inhibition in experiment [1] is 7.54%; in experiment [2] it was 0.57%; in experiment [3], 11%; in experiment [4] it was -0.14%; in experiment [5], 1.33%; in experiment [6], 4%. The inhibition is 1.87% in [7]; -1.32% in experiment [8]; -1.93% in experiment [9]; 0.01% in [10]; 2.46% in [11]; -0.53% in experiment [12]. Further, the inhibition was 0.94% in [13]; -1.94% in [14]; -0.2% in experiment [15]; -0.51% in [16]; 1.08% in experiment [17]; 1.26% in experiment [18]. For the same molecule, the inhibition in experiment [19] came to 4.21%; in experiment [20], 7.67%.

`Nc1nccc(-c2c(-c3ccc(F)cc3)nn3cc(C(F)(F)F)ccc23)n1`: the inhibition in experiment [1] is 2.33%; in [2], -0.1%; in experiment [3], -0.25%; in experiment [4], -1.56%; in experiment [5], 1.35%; in experiment [6] it was 1.38%. In addition, the inhibition is 2.01% in [7]; 1.17% in experiment [8]; 1.01% in [9]; -1.78% in experiment [10]; 0.43% in experiment [11]; -0.26% in experiment [12]. For the same molecule, the inhibition in experiment [13] was 1.9%; in experiment [14] it was -0.24%; in [15] it was -1.98%; in [16], -1.7%; in [17], -0.29%; in [18], 0.31%. The inhibition was 0.56% in experiment [19] and -1.06% in [20].

Take `COc1ccc2ncnc(Nc3ccc(OCc4ccccc4)cc3)c2c1`: the inhibition amounted to 10.2% in [1]; 2.78% in [2]; 8.33% in experiment [3]; 0.69% in experiment [4]; 0.08% in experiment [5]; 0.98% in experiment [6]. Further, the inhibition in [7] turned out to be 3.05%; in experiment [8], 1.39%; in experiment [9], 2.07%; in experiment [10], 0.5%; in experiment [11], 1.7%; in [12], 1.35%. In addition, the inhibition amounted to 3.3% in experiment [13]; 1.02% in experiment [14]; 0.06% in experiment [15]; 0.27% in [16]; 0.67% in [17]; 1.51% in experiment [18]. Moreover, the results for the inhibition in experiment [19] and in experiment [20] were 3% and 3.24%, respectively.

For `Cc1ccc(Nc2ccnc(Nc3cccc(C(N)=O)c3)n2)cc1O`, the inhibition in [1] is 89.4%; in [2], 58.8%; in experiment [3], 83.5%; in experiment [4], -3.28%; in experiment [5], 17.2%; in [6], 3.53%. Besides, the inhibition is 13.7% in experiment [7]; 2.88% in [8]; 3.49% in [9]; -2.42% in experiment [10]; 0.3% in [11]; 5.16% in experiment [12]. Also, the inhibition in experiment [13] was 32.7%; in experiment [14] it was 5.29%; in experiment [15], 45.8%; in experiment [16] it was -4.07%; in experiment [17], 14%; in experiment [18], 76.9%. Besides, the inhibition came out at 90.7% in experiment [19] and 8.57% in [20].

In the case of `COc1cccc(-n2nc(C)c3c(N/N=C(\C)c4ccncc4)ncnc32)c1`, the inhibition in [1] is 4.54%; in [2] it was 1.01%; in experiment [3] it was 3.38%; in experiment [4] it was -0.28%; in experiment [5] it was 0.73%; in [6] it was 2.42%. In addition, the inhibition in experiment [7] was 0.25%; in [8], -2%; in experiment [9], -2.33%; in [10] it was 0.43%; in experiment [11], -0.01%; in experiment [12], 0.91%. Further, the inhibition is 4.07% in experiment [13]; -0.64% in [14]; 1.79% in experiment [15]; -1.14% in experiment [16]; 0.38% in [17]; 1.62% in experiment [18]. Further, the inhibition in [19] turned out to be 4.01%; in [20] it was 1.56%.
